Inconclusive results are not listed. Activity calls are given as the source filed them. Unless noted, the call rests on the fitted dose curve; in most records, active means well fitted curve in the direction sought with a large enough effect; inconclusive means small, poorly fitted or top-dose-only effect, or another doubt; inactive means no such curve, though single readings can be large; an effect the other way counts as inactive or inconclusive.
Experiments:
[1] = target: ATP-dependent 6-phosphofructokinase (Trypanosoma brucei brucei) (UniProt O15648); experiment: qHTS Assay to Find Inhibitors of T. brucei phosphofructokinase: hit validation (AID 492961);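 further: luminescence reports ADP formed as PFK phosphorylates fructose-6-phosphate with ATP; series mostly up to about 51 µM; on the % scale 0 is the no-effect control and ±100 the full control effect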
In short: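 In this biochemical qHTS validation, titrated compounds were tested against 1.25 nM PFK with 0.1 mM ATP and 0.5 mM F6P. Percent activity came from controls lacking or containing enzyme.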

[2] = target: Flap endonuclease 1 (Homo sapiens) (UniProt P39748); experiment: qHTS Validation Assay for the Inhibitors of Human Flap endonuclease 1 (FEN1) (AID 488816); further: on the % scale 0 is the no-effect control and ±100 the full control effect
In short: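 Readings taken at 0 and 15 min after starting the reaction with 50 nM (final) substrate supplied the signal. Compounds had first sat with 10 nM FEN1 reagent for 15 min at room temperature. Values come from Hill-equation concentration-response fits.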

[3] = target: Transient receptor potential cation channel subfamily V member 1 (Homo sapiens) (UniProt Q8NER1); experiment: HTS Assay for Compounds that Act as Enhancers of the Vanilloid Receptor 1 (AID 488979); further: 0% is about no effect
In short: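 Calcium influx kinetics via Fluo-8 (480/520 nm) in TRPV1-expressing cells, 2000/well cultured overnight at 35.5C. Compound-alone read 3 min (agonist phase), followed by EC20 capsaicin challenge for 2 min (enhancer phase).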

[4] = target: Galactokinase (Homo sapiens) (UniProt P51570); experiment: qHTS Validation Assay for Inhibitors of Human Galactokinase (GALK) (AID 493189); further: 0% is about no effect
In short: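 Compounds were pin-transferred into ATP buffer, then GALK-galactose mix was added (final 5 nM enzyme, 100 uM galactose, 35 uM ATP). After 1 h at room temperature, remaining ATP was measured luminescently.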

[5] = Validation screen for small molecules that induce DNA re-replication in SW480 colon adenocarcinoma cells (AID 504364); further: 0% is about no effect
In short: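 Cells are treated 48 hr with test compound, stained 40 min with Hoechst at 37 C, and scanned for nuclear fluorescence; compounds inducing re-replication increase nuclei with elevated intensity.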

[6] = target: Thyrotropin receptor (Homo sapiens) (UniProt P16473); experiment: qHTS Assay for Antagonists of the Thyroid Stimulating Hormone Receptor (AID 488980); further: series mostly up to about 58 µM; 0% is about no effect
In short: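 Cells expressing human TSHR (HEK293) are dispensed in HBSS/HEPES containing 70 uM RO 20-1724, compound is added, then TSH at EC80 (4 nM final). Antibody in lysis buffer follows, 30 minutes at room temperature before HTRF detection.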

[7] = target: M-phase phosphoprotein 8 (Homo sapiens) (UniProt Q99549); experiment: qHTS Validation Assay for Inhibitors for MPP8 Chromodomain Interactions with Methylated Histone Tails (AID 488949); further: nearly all actives have a fitted effect of over 55% in size; further: potency means the concentration at half of the fitted maximal effect
In short: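 Disruption of the preformed MPP8–trimethyl-H3K9 peptide complex (both 50 nM, 30 min, RT) is measured after 30 min compound exposure, using AlphaScreen proximity beads; aurintricarboxylic acid titration serves as plate control.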

[8] = target: Chromobox protein homolog 1 (Homo sapiens) (UniProt P83916); experiment: qHTS Validation Assay for Inhibitors of HP1-beta Chromodomain Interactions with Methylated Histone Tails (AID 488953);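 further: loss of AlphaScreen luminescence from HP1-beta binding biotinylated H3K9me3 peptide; series mostly up to about 110 µM; on the % scale 0 is the no-effect control and ±100 the full control effect; nearly all actives have a fitted effect of over 50% in size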
In short: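 Measured as loss of AlphaScreen luminescence from streptavidin donor and nickel acceptor beads (10 ug/mL final) bridging HP1-beta and biotin-H3(1-18)K9me3, each 50 nM. Compounds met the preassembled complex for 30 min at RT.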

[9] = target: Methanococcus maripaludis chaperonin (MmCpn) (UniProt Q6LX38); experiment: High-Throughput Screening for Modulators of Cytosolic Chaperonin Activity: MmCpn Primary Screen (AID 488978);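 further: 50 nM MmCpn enzyme hydrolysing 30 µM ATP at 37 °C; 0% is about no effect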
In short: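 Measures ATPase turnover of the M. maripaludis chaperonin (50 nM final) against 30 uM ATP over 10 min at 37C, with compound added 5 min beforehand at room temperature. ADP is quantified by HTRF immunodetection.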

[10] = Validation screen for small molecules that induce genotoxicity in human embryonic kidney (HEK293T) cells expressing luciferase-tagged ELG1 (AID 493106); further: 0% is about no effect
In short: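 Reporter-gene quantitative HTS in HEK293T cells carrying luciferase-tagged ELG1, whose level climbs under genotoxic stress. Compound exposure lasts 16 hr at 37 °C before luciferase detection.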

[11] = qHTS for Inhibitors of Cell Surface uPA Generation: Validation Assay (AID 493164);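 further: RAW 264.7 macrophage cells exposed to compound for 18 h; 0% is about no effect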
In short: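 RAW 264.7, 4000 cells/well, o/n plating; cpd 7-pt 1:5 dilution 2.45 nM–38.3 uM final; 18 h, 37 C/5% CO2; ATP-Lite, 5 s luminescence exposure.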

[12] = target: Thyrotropin-releasing hormone receptor (Homo sapiens) (UniProt P34981); experiment: qHTS for Small Molecule Agonists and Allosteric Enhancers of Human TRH Receptor: Validation Screen for Agonists (AID 493127;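 active means calcium activation more than 3 SD above the typical response in the agonist read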;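 further: intracellular calcium rise by fluo-8 fluorescence before TRH EC20 addition; 0% is about no effect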); conditions: TRH receptor agonist cell assay; at 2 µM; stronger effect = higher value
In short: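 Gq-coupled calcium mobilization in TRHR cells after compound addition, monitored kinetically with fluo-8 dye on an FDSS reader.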

[13] = target: Thioredoxin reductase 1, cytoplasmic (Rattus norvegicus) (UniProt O89049); experiment: qHTS Assay for Inhibitors of Mammalian Selenoprotein Thioredoxin Reductase 1 (TrxR1) (AID 488773); conditions: Potency: inhibition;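 further: drop in NADPH fluorescence over an 8 min run after selenite addition; series mostly up to about 57 µM; on the % scale 0 is the no-effect control and ±100 the full control effect; nearly all actives have a fitted effect of over 40% in size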
In short: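 Steps: enzyme (90 nM) plus NADPH (400 uM final), 5 min at ~22 deg C; compound added, 15 min; selenite (400 uM final) added; fluorescence followed for 8 min. Concentration-response curves derived from the normalized delta values.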

[14] = target: D(1A) dopamine receptor (Homo sapiens) (UniProt P21728); experiment: HTS Assay for Allosteric Agonists of the Human D1 Dopamine Receptor: Primary Screen for Agonists (AID 488981); further: 0% is about no effect
In short: (§1)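 Calcium flux in an inducible, force-coupled HEK293 Trex D1 line (overnight at 30 C): agonist mode is the 180 s kinetic read after compound; potentiator mode is the following 180 s read after dopamine at EC20.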

[15] = target: D(1A) dopamine receptor (Homo sapiens) (UniProt P21728); experiment: HTS Assay for Allosteric Agonists of the Human D1 Dopamine Receptor: Primary Screen for Potentiators (AID 488982); further: 0% is about no effect
In short: as §1

[16] = target: D(1A) dopamine receptor (Homo sapiens) (UniProt P21728); experiment: HTS Assay for Allosteric Agonists of the Human D1 Dopamine Receptor: Primary Screen for Antagonists (AID 488983);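 further: calcium flux response to an EC80 dopamine challenge measured with no-wash dye; on the % scale 0 is the no-effect control and ±100 the full control effect; nearly all actives have a fitted effect of over 65% in size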
In short: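 Screening of inducible HEK293 T-REx D1 cells: compound first, EC80 dopamine 180 s later, each phase read kinetically for calcium over 180 s.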

[17] = target: ATPase family AAA domain-containing protein 5 (Homo sapiens) (UniProt Q96QE3); experiment: Validation screen for small molecules that inhibit ELG1-dependent DNA repair in human embryonic kidney (HEK293T) cells expressing luciferase-tagged ELG1 (AID 493107);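 further: cells co-treated with the DNA-damaging agent 5-fluorouridine alongside compound; series mostly up to about 46 µM; on the % scale 0 is the no-effect control and ±100 the full control effect; inhibitors lower the ELG1-luciferase luminescence signal; nearly all actives have a fitted effect of over 70% in size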
In short: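 Quantitative HTS in HEK293T cells carrying luciferase-tagged ELG1, stimulated with 5-fluorouridine alongside compound for 16 hr. Loss of luciferase signal marks inhibition of ELG1 response.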

[18] = Nrf2 qHTS screen for inhibitors: Validation (AID 493153; active means well fitted inhibition curve with a large enough effect in the main read-out, with a control signal flat, not every such curve was filed as active); conditions: viability change: measured here: cytotoxicity max response
In short: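 Dose-response validation uses reporter A549 cells with firefly luciferase under an antioxidant response element. Compounds stay on cells 18-24 h at 37°C, and luminescence indicates Nrf2-driven transcription.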

[19] = target: Peptidyl-prolyl cis-trans isomerase NIMA-interacting 1 (Homo sapiens) (UniProt Q13526); experiment: qHTS Validation Assay to Find Inhibitors of Pin1 (AID 504536; active means well fitted inhibition curve with a large enough effect in the polarisation, with a control signal flat, not every such curve was filed as active; the % refers to the polarisation;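 further: 0% = full Pin1 enzyme wells and -100% = no-enzyme wells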)
In short: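 Fluorescence polarization competition: compounds (titration) displace HiFluor-488-labeled Pin1-1b peptide from Pin1 (0.3 uM final) in pH 7.5 HEPES buffer with DTT, 10 min at room temperature; %Activity normalized to no-enzyme wells, curves fitted.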

Galactokinase (Homo sapiens), sequence (P51570 whole entry, looked up): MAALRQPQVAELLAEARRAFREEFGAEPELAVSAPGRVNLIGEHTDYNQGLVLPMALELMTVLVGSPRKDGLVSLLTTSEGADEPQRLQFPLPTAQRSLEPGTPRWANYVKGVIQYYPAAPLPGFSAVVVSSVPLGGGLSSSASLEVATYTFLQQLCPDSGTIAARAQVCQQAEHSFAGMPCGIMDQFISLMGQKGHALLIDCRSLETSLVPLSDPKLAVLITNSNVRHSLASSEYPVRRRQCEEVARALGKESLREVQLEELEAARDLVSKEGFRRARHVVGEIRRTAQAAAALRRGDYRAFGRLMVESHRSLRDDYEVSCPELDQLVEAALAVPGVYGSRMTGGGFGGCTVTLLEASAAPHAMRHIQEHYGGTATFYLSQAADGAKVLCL
Flap endonuclease 1 (Homo sapiens), sequence (P39748 whole entry, looked up): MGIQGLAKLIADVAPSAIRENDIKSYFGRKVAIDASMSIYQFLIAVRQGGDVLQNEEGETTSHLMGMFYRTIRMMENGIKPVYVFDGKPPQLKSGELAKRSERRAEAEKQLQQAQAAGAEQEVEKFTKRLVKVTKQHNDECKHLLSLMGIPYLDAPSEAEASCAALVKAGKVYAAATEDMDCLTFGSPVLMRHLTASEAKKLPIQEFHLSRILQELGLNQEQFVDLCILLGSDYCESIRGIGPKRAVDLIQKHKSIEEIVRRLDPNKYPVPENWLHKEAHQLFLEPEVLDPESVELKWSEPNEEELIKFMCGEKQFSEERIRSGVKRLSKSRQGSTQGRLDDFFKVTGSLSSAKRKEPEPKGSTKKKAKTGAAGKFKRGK
Thyrotropin receptor (Homo sapiens), sequence (P16473 whole entry, looked up): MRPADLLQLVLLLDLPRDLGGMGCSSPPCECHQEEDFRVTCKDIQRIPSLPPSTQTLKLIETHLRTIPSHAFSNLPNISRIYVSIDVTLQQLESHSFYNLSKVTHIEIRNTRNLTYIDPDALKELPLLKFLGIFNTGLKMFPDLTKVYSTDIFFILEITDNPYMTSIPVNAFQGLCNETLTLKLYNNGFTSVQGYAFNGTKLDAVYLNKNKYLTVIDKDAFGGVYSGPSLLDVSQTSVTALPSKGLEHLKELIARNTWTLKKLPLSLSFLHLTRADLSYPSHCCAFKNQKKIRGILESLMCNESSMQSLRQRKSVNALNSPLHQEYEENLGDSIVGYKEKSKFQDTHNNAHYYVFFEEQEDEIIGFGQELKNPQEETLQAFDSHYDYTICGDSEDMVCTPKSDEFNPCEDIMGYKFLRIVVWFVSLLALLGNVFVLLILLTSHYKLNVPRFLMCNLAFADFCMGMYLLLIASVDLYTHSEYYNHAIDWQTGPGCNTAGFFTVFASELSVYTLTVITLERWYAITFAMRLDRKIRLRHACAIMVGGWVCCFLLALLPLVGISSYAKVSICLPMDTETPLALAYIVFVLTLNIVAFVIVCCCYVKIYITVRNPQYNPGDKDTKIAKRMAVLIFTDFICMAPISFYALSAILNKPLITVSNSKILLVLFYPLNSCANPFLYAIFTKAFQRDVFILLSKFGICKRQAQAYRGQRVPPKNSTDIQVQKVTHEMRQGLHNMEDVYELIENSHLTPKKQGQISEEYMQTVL
Transient receptor potential cation channel subfamily V member 1 (Homo sapiens), sequence (Q8NER1 whole entry, looked up): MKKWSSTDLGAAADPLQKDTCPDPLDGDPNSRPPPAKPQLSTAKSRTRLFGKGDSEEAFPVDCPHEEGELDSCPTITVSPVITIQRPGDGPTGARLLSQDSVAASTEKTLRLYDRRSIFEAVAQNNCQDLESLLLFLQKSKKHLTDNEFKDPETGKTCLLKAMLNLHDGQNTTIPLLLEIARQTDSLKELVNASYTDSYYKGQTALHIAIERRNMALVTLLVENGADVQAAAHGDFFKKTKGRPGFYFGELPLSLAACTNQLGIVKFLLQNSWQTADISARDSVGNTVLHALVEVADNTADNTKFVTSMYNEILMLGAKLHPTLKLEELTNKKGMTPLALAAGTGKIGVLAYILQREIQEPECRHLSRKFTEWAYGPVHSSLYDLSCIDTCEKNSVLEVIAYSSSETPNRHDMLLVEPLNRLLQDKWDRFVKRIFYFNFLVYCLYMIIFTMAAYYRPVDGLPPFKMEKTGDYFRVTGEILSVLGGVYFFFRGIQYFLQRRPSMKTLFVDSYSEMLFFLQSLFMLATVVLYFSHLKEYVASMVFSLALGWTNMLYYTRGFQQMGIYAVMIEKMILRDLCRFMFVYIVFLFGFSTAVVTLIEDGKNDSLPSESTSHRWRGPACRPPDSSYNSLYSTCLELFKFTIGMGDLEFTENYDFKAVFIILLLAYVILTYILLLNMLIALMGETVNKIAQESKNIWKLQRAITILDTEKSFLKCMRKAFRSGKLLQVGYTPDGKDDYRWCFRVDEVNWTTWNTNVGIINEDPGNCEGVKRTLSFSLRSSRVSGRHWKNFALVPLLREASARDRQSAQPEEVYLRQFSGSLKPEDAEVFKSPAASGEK
Chromobox protein homolog 1 (Homo sapiens), sequence (P83916 whole entry, looked up): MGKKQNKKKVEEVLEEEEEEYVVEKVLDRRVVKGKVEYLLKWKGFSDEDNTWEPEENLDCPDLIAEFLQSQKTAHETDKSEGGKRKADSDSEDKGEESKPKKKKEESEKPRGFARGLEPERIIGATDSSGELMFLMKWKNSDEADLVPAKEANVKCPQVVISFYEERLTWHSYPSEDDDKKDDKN
M-phase phosphoprotein 8 (Homo sapiens), sequence (Q99549 whole entry, looked up): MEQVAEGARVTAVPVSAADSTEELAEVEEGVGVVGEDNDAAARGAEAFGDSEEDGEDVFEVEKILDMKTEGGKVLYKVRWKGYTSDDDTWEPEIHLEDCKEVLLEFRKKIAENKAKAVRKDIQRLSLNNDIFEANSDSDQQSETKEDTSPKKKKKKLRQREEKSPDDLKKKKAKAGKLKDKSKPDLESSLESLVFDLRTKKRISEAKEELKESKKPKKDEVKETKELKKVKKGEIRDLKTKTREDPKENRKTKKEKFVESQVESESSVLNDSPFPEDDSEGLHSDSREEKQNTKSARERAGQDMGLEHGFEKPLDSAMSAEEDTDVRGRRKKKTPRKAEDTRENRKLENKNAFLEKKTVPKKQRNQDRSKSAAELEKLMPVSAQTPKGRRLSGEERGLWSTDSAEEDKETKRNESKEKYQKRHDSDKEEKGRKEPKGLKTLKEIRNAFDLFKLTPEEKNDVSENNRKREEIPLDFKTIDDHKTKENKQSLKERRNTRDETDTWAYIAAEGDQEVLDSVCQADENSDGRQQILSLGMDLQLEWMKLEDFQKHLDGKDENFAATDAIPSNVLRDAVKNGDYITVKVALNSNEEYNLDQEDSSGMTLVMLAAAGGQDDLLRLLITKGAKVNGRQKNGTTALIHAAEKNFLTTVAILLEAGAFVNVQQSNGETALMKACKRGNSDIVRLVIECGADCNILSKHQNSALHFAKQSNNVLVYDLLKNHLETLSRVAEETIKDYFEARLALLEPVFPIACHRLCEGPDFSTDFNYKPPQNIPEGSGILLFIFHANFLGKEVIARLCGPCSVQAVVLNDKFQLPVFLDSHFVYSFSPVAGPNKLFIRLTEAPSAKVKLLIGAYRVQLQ
Peptidyl-prolyl cis-trans isomerase NIMA-interacting 1 (Homo sapiens), sequence (Q13526 whole entry, looked up): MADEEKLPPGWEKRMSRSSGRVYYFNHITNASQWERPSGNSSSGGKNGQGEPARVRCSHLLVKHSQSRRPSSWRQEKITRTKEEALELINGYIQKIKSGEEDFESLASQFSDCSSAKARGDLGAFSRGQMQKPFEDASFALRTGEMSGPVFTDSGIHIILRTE
ATP-dependent 6-phosphofructokinase (Trypanosoma brucei brucei), sequence (O15648 whole entry, looked up): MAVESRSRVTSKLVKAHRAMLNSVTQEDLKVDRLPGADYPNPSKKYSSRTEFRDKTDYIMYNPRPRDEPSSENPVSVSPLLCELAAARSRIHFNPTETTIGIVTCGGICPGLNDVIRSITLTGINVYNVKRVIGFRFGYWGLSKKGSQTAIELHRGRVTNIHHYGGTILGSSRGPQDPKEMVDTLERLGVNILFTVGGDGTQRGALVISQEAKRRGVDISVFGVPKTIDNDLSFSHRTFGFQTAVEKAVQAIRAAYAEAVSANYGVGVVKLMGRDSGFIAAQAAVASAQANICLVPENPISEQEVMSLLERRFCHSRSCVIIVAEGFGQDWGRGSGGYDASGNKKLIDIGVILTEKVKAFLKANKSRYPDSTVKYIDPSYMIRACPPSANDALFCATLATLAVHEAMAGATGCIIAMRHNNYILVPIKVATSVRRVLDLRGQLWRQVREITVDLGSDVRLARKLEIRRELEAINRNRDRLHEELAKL
Thioredoxin reductase 1, cytoplasmic (Rattus norvegicus), sequence (O89049 whole entry, looked up): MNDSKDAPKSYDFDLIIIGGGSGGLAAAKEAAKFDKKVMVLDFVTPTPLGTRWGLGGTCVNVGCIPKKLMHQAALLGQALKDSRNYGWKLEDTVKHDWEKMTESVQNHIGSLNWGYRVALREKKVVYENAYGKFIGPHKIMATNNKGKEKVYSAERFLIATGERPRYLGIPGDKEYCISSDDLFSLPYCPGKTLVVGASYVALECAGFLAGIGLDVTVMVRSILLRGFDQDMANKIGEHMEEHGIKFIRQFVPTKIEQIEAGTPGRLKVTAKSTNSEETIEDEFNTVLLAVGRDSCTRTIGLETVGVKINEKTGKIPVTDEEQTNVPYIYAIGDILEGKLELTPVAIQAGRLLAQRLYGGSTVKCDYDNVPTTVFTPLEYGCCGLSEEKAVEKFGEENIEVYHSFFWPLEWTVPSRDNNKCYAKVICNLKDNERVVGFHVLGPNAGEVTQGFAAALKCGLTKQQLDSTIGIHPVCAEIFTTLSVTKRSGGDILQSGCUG
Thyrotropin-releasing hormone receptor (Homo sapiens), sequence (P34981 whole entry, looked up): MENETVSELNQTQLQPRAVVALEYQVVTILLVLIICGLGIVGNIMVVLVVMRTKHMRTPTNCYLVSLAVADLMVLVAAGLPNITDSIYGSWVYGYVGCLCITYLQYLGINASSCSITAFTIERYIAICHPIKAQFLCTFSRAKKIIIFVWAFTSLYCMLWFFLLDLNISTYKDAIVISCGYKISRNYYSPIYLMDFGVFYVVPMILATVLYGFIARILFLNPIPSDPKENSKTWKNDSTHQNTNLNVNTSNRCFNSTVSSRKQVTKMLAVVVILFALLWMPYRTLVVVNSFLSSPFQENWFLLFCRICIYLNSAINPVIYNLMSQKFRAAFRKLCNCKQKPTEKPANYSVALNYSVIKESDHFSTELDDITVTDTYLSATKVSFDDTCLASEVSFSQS

CCCCCCCCCCCCCCCC[N+](C)(C)C
inactive: Potency [1]

COC(C)(C)CCCC(C)C/C=C/C(C)=C/C(=O)OC(C)C (centres undefined)
inactive: Potency [1]

C[N+](C)(C)CC(=O)O
inactive: Potency [2] | outcome [3] | outcome [4] | outcome [5]

Cc1ccc(Cl)c(O)c1
inactive: Potency [1]

C#CC1(O)CCC2C3CCC4=CC(=O)CCC4(C)C3CCC21C (centres undefined)
inactive: Potency [1]

CC[C@@H]1C(=O)OC[C@@H]1Cc1cncn1C
inactive: outcome [3] | outcome [6] | outcome [4] | outcome [5]

C/C=C(/C)C(=O)O[C@H]1C(C)=C2[C@H]([C@@H]1OC(=O)CCCCCCC)[C@@](C)(OC(C)=O)C[C@H](OC(=O)CCC)[C@@]1(O)[C@H]2OC(=O)[C@@]1(C)O
inactive: Potency [2] | Potency [7] | Potency [8] | outcome [9] | outcome [10] | outcome [11]

C[C@]12CCC(=O)C(O)=C1CC[C@@H]1[C@H]3CCC(=O)[C@@]3(C)CC[C@@H]12
inactive: Potency [1]

CN[C@@H](C)[C@H](O)c1ccccc1
active: Potency [7] 3.55 µM
inactive: outcome [6] | activation [12] 3.19% | outcome [4] | outcome [5]

Cc1nc(-c2ccc(-c3ccc(C(=O)N4CCc5cc6c(cc54)C4(CCN(C)CC4)CO6)cc3)c(C)c2)no1
active: Potency [7] 11.2 µM
inactive: outcome [3] | outcome [6] | activation [12] 1.44% | outcome [4] | outcome [5]

CC(=O)OCC1=C(C(=O)O)N2C(=O)[C@@H](N)[C@@H]2SC1
inactive: Potency [1]

NC1=NC(=O)N2CC12 (centres undefined)
inactive: Potency [1]

CCCN1CCC[C@H](c2cccc(O)c2)C1
1.24%: viability change [18]
inactive: Potency [13] | Potency [8] | outcome [3] | outcome [6] | Potency [14] | outcome [15] | Potency [16] | Potency [1] | outcome [10] | Potency [17] | activation [12] 2.19% | outcome [18] | outcome [11] | outcome [4] | outcome [5]

COC(=O)[C@@H](N)CCCN=C(N)N[N+](=O)[O-]
-8.47%: viability change [18]
inactive: Potency [13] | Potency [2] | Potency [8] | outcome [9] | Potency [14] | outcome [15] | Potency [16] | outcome [10] | outcome [18] | outcome [11] | outcome [19]

CC[N+]1(CCOC(=O)C(O)(c2ccccc2)c2ccccc2)CCCCC1
inactive: Potency [1]

Cc1nccc2c1[nH]c1ccccc12
inactive: Potency [13] | Potency [7] | Potency [8] | outcome [9] | outcome [3] | outcome [6] | Potency [14] | outcome [15] | Potency [16] | outcome [10] | activation [12] 0.938% | outcome [18] | outcome [11] | outcome [4] | outcome [5] | outcome [19]
6.29%: viability change [18]

COc1ccc2c(c[n+](C)c3c4cc5c(cc4ccc23)OCO5)c1OC
inactive: Potency [13] | Potency [7] | outcome [9] | outcome [3] | outcome [6] | Potency [14] | outcome [15] | Potency [16] | outcome [10] | activation [12] 0.625% | outcome [11] | outcome [4] | outcome [19]

c1ccc(C2(c3ccccc3)CC2C2=NCCN2)cc1 (centres undefined)
inactive: Potency [13] | Potency [2] | Potency [8] | outcome [9] | Potency [14] | outcome [15] | Potency [16] | Potency [1] | outcome [10] | outcome [18] | outcome [11] | outcome [19]
-1.31%: viability change [18]
